High-throughput results deposited in PubChem BioAssay by National Center for Advancing Translational Sciences (NCATS).
Sampled rows, rich in hits. Any-hit rate of the full collection: about 5.5%.
RORgamma inh – blocks mouse ROR gamma transcriptional activity; Drosophila S2 Gal4-RORgamma UAS-luciferase reporter, 20 h; hit rate 5.4% among 310,000; Potency, µM (doses to about 53.6 µM), usual class: inhibitors; P51450; note: nearly all actives have a fitted effect of over 60% in size
Target sequence (P51450 whole entry, looked up, the tested form may be a part): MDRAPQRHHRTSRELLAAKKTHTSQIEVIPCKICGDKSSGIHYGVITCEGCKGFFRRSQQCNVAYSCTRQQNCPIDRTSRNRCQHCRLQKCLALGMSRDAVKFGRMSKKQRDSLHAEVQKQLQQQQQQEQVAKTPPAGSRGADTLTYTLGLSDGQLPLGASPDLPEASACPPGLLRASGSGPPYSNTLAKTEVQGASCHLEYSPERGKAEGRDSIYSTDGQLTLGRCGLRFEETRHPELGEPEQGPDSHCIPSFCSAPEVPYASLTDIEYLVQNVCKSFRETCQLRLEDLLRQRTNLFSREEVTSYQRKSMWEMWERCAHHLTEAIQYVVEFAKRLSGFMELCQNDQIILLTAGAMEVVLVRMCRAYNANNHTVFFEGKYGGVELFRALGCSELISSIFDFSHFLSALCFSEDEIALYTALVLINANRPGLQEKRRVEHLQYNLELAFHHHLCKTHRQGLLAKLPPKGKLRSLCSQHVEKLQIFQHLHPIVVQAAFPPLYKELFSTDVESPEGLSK
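Compounds are pin-transferred onto Drosophila Schneider cells expressing a copper-inducible Gal4–ROR gamma transactivation domain fusion. After 1 hr, copper sulfate is added to 700 uM final; luciferase is read 20 hr later.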
VP16 counter – Gal4-VP16 reporter inhibition counter-screen. Drosophila S2 Gal4-VP16 UAS-luciferase, luminescence, 20 h. Potency, µM (top dose mostly 53.6 µM), hits mostly inhibitors. hit rate 3.5% among 310,000;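 note: Gal4-VP16 expression switched on by copper sulfate through the metallothionein promoter; nearly all actives have a fitted effect of over 50% in size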
Integrin act MD – activators of alpha7 integrin expression for muscular dystrophy; alpha7betagal myoblasts, beta-gal FDG fluorescence, 48 h; Potency, µM (series often up to 38.3 µM), actives largely listed as activators; hit rate 0.064% among 350,000; note: nearly all actives have a fitted effect of over 60% in size
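alpha7betagal+/- myoblasts (passage 13, 250/well) treated 48 h at 37C with compounds at 1:260 dilution of DMSO stock. Lysed, then beta-galactosidase activity read as FDG fluorescence (ex 480/em 540) after 30 min, with pre-read for autofluorescence.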
Mito fusion yeast – inhibitors of mitochondrial division or activators of mitochondrial fusion | S. cerevisiae fusion-defective mutant growth rescue, CellTiterGlo 48 h | Potency, µM (series often up to 46.1 µM), most hits filed as activators | hit rate 0.23% among 320,000 | AID 485298; note: nearly all actives have a fitted effect of over 45% in size
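Temperature-sensitive fusion-defective S. cerevisiae (e.g. fzo1-1, mgm1-5) were grown with compound in YPEG medium (3% ethanol, 3% glycerol) for 48 hours at 37C. Growth rescue was measured as viability by CellTiterGlo luminescence after 10 minutes at ambient.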
uPA surface inh – cell surface uPA generation inhibition. hit rate 0.31% among 330,000. Potency, µM (series often up to 38.3 µM), hits mostly inhibitors. cell surface uPA generation assay, qHTS. AID 540303; active = well fitted inhibition curve with a large enough effect; inconclusive = small, poorly fitted or top-dose-only effect; inactive = no such curve, though single readings can be large or run the other way; tested in mouse RAW 264.7 cells; note: nearly all actives have a fitted effect of over 55% in size
Chronic BCR inh – inhibitors of chronic active B-cell receptor signaling | ABC-DLBCL IkBa-CBG/CBR reporter, luminescence ratio, 4 h | Potency, µM (doses to about 46.1 µM), most hits filed as inhibitors | hit rate 0.05% among 340,000 | AID 493014; active = well fitted inhibition curve with a large enough effect in the signal ratio, with a control signal flat, not every such curve was filed as active; inconclusive = small, poorly fitted or top-dose-only effect, or effect the other way, or a change in a side signal; the % refers to the signal ratio
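Compounds up to 46 uM were incubated four hours with TMD8 cells whose green CBG68 luciferase is fused to IkappaBalpha; red CBR luminescence normalised the signal, and concentration-effect curves were fitted to fusion, red and ratio data.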
A number is an active result; i = inactive; ? = inconclusive; nt = not tested or not shown; [ ] = another dose, or the depositor's remark. Unless noted, calls come from the whole dose curve; as a rule, active = well fitted curve in the direction sought with a large enough effect; inconclusive = small, poorly fitted or top-dose-only effect, or another doubt; inactive = no such curve, though single readings can be large; an effect the other way counts as inactive or inconclusive.

SMILES	RORgamma inh	VP16 counter	Integrin act MD	Mito fusion yeast	uPA surface inh	Chronic BCR inh
COc1ccc(CCNC(=S)NCCc2c[nH]c3ccccc23)cc1	12.6µM	?	i	i	i	?
CC[C@H](C)C(N)C(=O)O (stereo partly specified)	i	i	nt	nt	nt	nt
CC(C)N=C(NC#N)SCc1ccccc1F	i	i	i	i	nt	i
Clc1cccc(Cl)c1CO/N=C/c1c(-c2ccccc2)nc2n1CCS2	7.08µM	i	i	i	i	i
COc1ccc(CNc2nc(NCc3ccc(OC)cc3)c3ncn(C(C)C)c3n2)cc1	?	i	nt	nt	nt	nt
O=C(N/N=C/C1CC=CCC1)c1cc2ccccc2cc1O (stereo unspecified)	10µM	?	i	i	i	i
O=C(CSc1ccc2ccccc2c1)Nc1nc2ccccc2[nH]1	11µM	?	?	i	i	?
CCOC(=O)Nc1sc2c(c1C#N)CCC(C)C2 (stereo unspecified)	i	i	i	?	i	i
CC[C@@]12C(=O)N(c3cccc(F)c3)C(=O)N1[C@H](c1ccc(Br)cc1)[C@@H]1C(=O)N(C(C)(C)C)C(=O)[C@@H]12	nt	nt	i	i	i	i
Fc1ccc(-n2cc(-c3ccccc3)c3c(NN4CCOCC4)ncnc32)cc1	12.6µM	10µM	i	i	i	i
COC(=O)c1sccc1NC(=S)Nc1ccc(OC)cc1	6.3µM	14µM	i	i	i	i
Cc1cccc(OCc2nc(C#N)c(N3CCCC3)o2)c1	i	i	3.5µM	i	i	i
CCOc1ccc(C(=O)Nc2cc(C)ccn2)cc1	8.9µM	10µM	i	i	i	?
N#CC(c1ccccc1O)N1N=C(c2ccccc2)CC1c1ccccc1 (stereo unspecified)	?	?	i	i	i	i
CCN(CC(=O)NCCc1ccc(F)cc1)Cc1nc2ccccc2c(=O)[nH]1	7.94µM	?	i	i	i	i
CCOc1cc(C(=O)N/N=C(\C)Cc2ccc(OC)cc2)cc(OCC)c1OCC	i	i	i	i	i	?
CNC(=O)c1c(NC(=O)C2=COCCO2)sc2c1CCC(C)C2 (stereo unspecified)	i	i	i	i	?	?
O=C(OCC#CCSc1nnc(-c2cccc3ccccc23)s1)c1cccs1	nt	nt	nt	i	nt	i
COc1ccc2[nH]cc(CCNc3nc(-c4cccc(C#N)c4)nc4ccccc34)c2c1	?	i	nt	nt	nt	nt
O=C(O)CCSc1nc2ccccc2s1	1.78µM	i	i	i	i	i
CCC1=NN(C(=O)c2ccc(C)cc2)C(O)(c2ccc(Br)cc2)C1 (stereo unspecified)	?	12.6µM	i	i	i	?
CC(C)(c1ccccc1)c1ccc(OCc2ccc(C(=O)O)o2)cc1	nt	nt	i	i	i	i
COc1ccc(NC(=S)NN(C)C(=S)Nc2ccc(OC)cc2)cc1	7.9µM	?	i	i	i	?
Cc1cccc(-n2c(CCn3nc(C)c([N+](=O)[O-])c3C)n[nH]c2=S)c1	12.6µM	i	i	i	i	?
O=C(CN1C(=O)S/C(=C\c2ccc(Cl)cc2)C1=O)NC1C=CS(=O)(=O)C1 (stereo unspecified)	i	i	i	i	i	?
SMILES	RORgamma inh	VP16 counter	Integrin act MD	Mito fusion yeast	uPA surface inh	Chronic BCR inh
CC(C)(C)c1ccc(C(=O)Nc2ccc(CC(=O)O)cc2)o1	0.79µM	0.79µM	i	i	nt	?
CCC(C)(C)c1ccc(OCCCC[n+]2cccc(C)c2C)c(C(C)(C)CC)c1	?	11.2µM	i	i	8.91µM	?
Cc1ccc(NC(=S)NCc2ccccc2)c(C)c1	5.01µM	7.08µM	i	i	i	?
CCCCCC1CCC(c2n[nH]c(=S)n2C)CC1 (stereo unspecified)	?	4µM	i	?	i	?
Cc1ccc(-c2n[nH]c(=S)n2/N=C/c2cccs2)cc1	5µM	3.2µM	i	i	i	?
COC(=O)C1=C(C)N=C2SC(C#N)=C(N)N2C1c1ccc(OC)cc1 (stereo unspecified)	i	i	i	i	i	i
COc1ccc(C(=O)C(CCC(CNC(C)(C)C)C(=O)c2ccc(OC)cc2)CNC(C)(C)C)cc1 (stereo unspecified)	?	12.6µM	i	i	i	?
Oc1ccccc1/C=N/Nc1nc2ccccc2o1	0.501µM	3.98µM	i	i	i	?
O=C(NC1CCCCCC1)c1c2c(nc3ccccc13)CCN(Cc1ccccc1)C2	i	i	i	i	i	i
COc1ccc(C(C[N+](=O)[O-])c2c(-c3ccccc3)cc3ccccn23)cc1OC (stereo unspecified)	8.91µM	?	i	i	i	nt
COc1cccc(/C=C2\SC(=S)N(CCCC(=O)N(CCO)c3ccccc3)C2=O)c1	7.08µM	2.51µM	i	i	?	?
O=C(NCCc1ccccc1)c1ccccc1Cl	8.9µM	7.9µM	i	i	i	?
NC(=S)n1[nH]c(-c2ccc([N+](=O)[O-])cc2)c(N=Nc2cccc(Cl)c2)c1=O	0.4µM	7.1µM	i	i	i	?
COC(=O)c1sccc1NC(=S)Nc1cc(OC)ccc1OC	11µM	?	i	i	i	i
CC(C)CCOC(=O)/C=C/c1ccccc1	i	i	nt	nt	nt	nt
C[C@H]1C2=C3C(CC[C@H]4C(OCc5ccc(F)cc5C(F)(F)F)OC[C@](C)([C@@H]34)N(C(=O)OC(C)(C)C)C2)C(CO)C1CO (stereo partly specified)	i	i	nt	nt	nt	nt
CCNC(=S)Nc1ccc(Cl)c([N+](=O)[O-])c1	i	i	i	i	i	i
O=C(O)C1=CC(O)[C@@H](O)C(O)C1 (stereo partly specified)	i	i	nt	nt	nt	nt
c1ncc(-c2ccc3c(c2)OCO3)c(NCCc2cnc[nH]2)n1	i	i	nt	nt	nt	nt
CC1CCc2sc(C(=O)NN)cc2C1 (stereo unspecified)	i	i	i	i	i	?
O=C(Nc1ccc(N2CCCCC2)cc1)c1cncc(Br)c1	i	i	i	i	i	?
CCCCCCCCCCCCCCCC(=O)NC(C)C(=O)O (stereo unspecified)	i	i	nt	nt	nt	nt
COc1ccccc1N(C)S(=O)(=O)c1ccc(C(=O)NCC2CCCCC2)cc1	nt	nt	i	i	i	i
COc1ccc(C2CC(c3ccccc3)=NN2S(=O)(=O)c2ccccc2)cc1 (stereo unspecified)	?	4.47µM	i	i	i	?
CC(=O)Nc1ccc(C(=O)Nc2nc(-c3cccnc3)cs2)cc1	i	i	i	i	i	i
CCCCCC(=O)NNC(=O)c1ccc(-c2ccccc2)cc1	i	i	i	i	nt	i
Cc1nc2c(C(=O)NCCC(C)C)cnn2c(C)c1Cc1c(F)cccc1Cl	nt	nt	nt	nt	nt	i
O=C1CN(c2ccccc2)C(=S)N1C(=O)c1ccc(Br)cc1	?	?	i	i	i	?
O=c1cnc2cnc(Oc3ccccc3)nc2n1C[C@H]1CCCO1	?	i	nt	nt	nt	nt
CC(=O)Nc1cccc(/C(C)=N/NC(=S)NC(C)C)c1	7.9µM	?	i	i	i	?
